About 79,000 compounds went through this panel and 15% of them were active in at least one assay; those are over-represented in the sample as a whole. A number with no mark means an inactive call. Activity calls are given as the source filed them. Cut-off read from the data, not from the text of the source: active = growth inhibition above about 70%; inactive = the rest.
What was measured:
[1] = NCI Yeast Anticancer Drug Screen. Data for the rad50 strain (AID 155);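 note: 0% = growth of vehicle-only cultures of the same strain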; conditions: S. cerevisiae rad50 strain growth inhibition, active compounds read high
How it was run: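 Relative growth inhibition (compound vs vehicle) was measured in yeast with a defined repair-gene alteration.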

[2] = NCI Yeast Anticancer Drug Screen. Data for the mec2-1 strain (AID 157); conditions: S. cerevisiae mec2-1 strain, active compounds read high
How it was run: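 Compounds were applied to mec2-1 yeast cells. Their growth was then compared with that of vehicle-treated cultures to give growth inhibition.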

[3] = NCI Yeast Anticancer Drug Screen. Data for the sgs1 mgt1 strain (AID 161);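 note: 0% = growth of cultures given vehicle only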; conditions: S. cerevisiae sgs1 mgt1 strain, active compounds read high
How it was run: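 Percent growth inhibition was derived by comparing compound-exposed mutant yeast with vehicle-exposed cultures. The strain carries alterations in DNA damage repair.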

[4] = NCI Yeast Anticancer Drug Screen. Data for the cln2 rad14 strain (AID 165);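 note: 0% = growth equal to vehicle treated cultures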; conditions: S. cerevisiae cln2 rad14 strain, active compounds read high
How it was run: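 Strain: cln2 rad14 yeast, altered in cell cycle control and DNA damage repair. Read-out: growth inhibition vs vehicle.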

[5] = NCI Yeast Anticancer Drug Screen. Data for the bub3 strain (AID 167); conditions: S. cerevisiae bub3 mutant strain, active compounds read high
How it was run: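 Screening used yeast with an engineered genetic alteration affecting cell cycle control. Compound-exposed cultures were compared with vehicle cultures, and reduced growth was taken as inhibition.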

[6] = NCI Yeast Anticancer Drug Screen. Data for the mlh1 rad18 strain (AID 175); conditions: S. cerevisiae mlh1 rad18 strain growth inhibition, active compounds read high
How it was run: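 A repair-deficient yeast strain is exposed to test compound, and growth is scored relative to vehicle-treated controls.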

[7] = at 5.0 µM (retest, dose inferred, filed as 0.5)
[8] = at 50.0 µM (retest, dose inferred, filed as 5.0)

| Compound | growth inhibition [1, 7] | growth inhibition [1, 8] | growth inhibition ([1]; at 50.0 µM) | growth inhibition [2, 7] | growth inhibition [2, 8] | growth inhibition ([2]; at 50.0 µM) | growth inhibition [3, 7] | growth inhibition [3, 8] | growth inhibition ([3]; at 50.0 µM) | growth inhibition [4, 7] | growth inhibition [4, 8] | growth inhibition ([4]; at 50.0 µM) | growth inhibition [5, 7] | growth inhibition [5, 8] | growth inhibition ([5]; at 50.0 µM) | growth inhibition [6, 7] | growth inhibition [6, 8] | growth inhibition ([6]; at 50.0 µM) |
| --- | --- | --- | --- | --- | --- | --- | --- | --- | --- | --- | --- | --- | --- | --- | --- | --- | --- | --- |
| [N-]=[N+]=Nc1c(-c2ccccc2)c(Cl)nc2ccccc12 | 11% | 99% (active) | 76% (active) | -7% | 98% (active) | 76.1% (active) | -4% | 98% (active) | 85.2% (active) | 20% | 98% (active) | 82.9% (active) | -33% | 97% (active) | 87.4% (active) | 2% | 98% (active) | 87.2% (active) |
| CCCCCCCCC1(OCCCS(=O)(=O)O)COc2ccccc2OCCOCCOc2ccccc2OC1 | -13% | 87% (active) | 97.9% (active) | -4% | 74% (active) | 87% (active) | -6% | 73% (active) | 97.9% (active) | -4% | 73% (active) | 93.6% (active) | -8% | 80% (active) | 96% (active) | -7% | 87% (active) | 95.2% (active) |
| CCCCCCCCCCCC(N)c1ccccc1 (stereo not given) | 99% (active) | 99% (active) | 99.5% (active) | 99% (active) | 99% (active) | 99.5% (active) | 99% (active) | 99% (active) | 99.2% (active) | 99% (active) | 99% (active) | 99.1% (active) | 99% (active) | 99% (active) | 99.2% (active) | 99% (active) | 99% (active) | 99.5% (active) |
| O=C(O)C1CC[N-]CC1.O=C(O)C1CC[N-]CC1.[Cl][Pt+2]([Cl])([Cl])[Cl] | 30% | 90% (active) | 97.6% (active) | 2% | 94% (active) | 85.2% (active) | 38% | 94% (active) | 94.1% (active) | 0% | 97% (active) | 81.7% (active) | 17% | 93% (active) | 90.2% (active) | 25% | 94% (active) | 88.8% (active) |
| N#Cc1cccc(C[P+](c2ccccc2)(c2ccccc2)c2ccccc2)c1 | 14% | 45% | 78.3% (active) | -1% | 22% | 46% | 3% | 38% | 75.8% (active) | 8% | 6% | 42.9% | 4% | 32% | 45.8% | 7% | 30% | 56.8% |
| C=C1C(=O)OC2CC3(C)CC(O)C(O)C(=C)C3CC12 (stereo not given) | 0% | 6% | 91.2% (active) | 1% | 6% | 94.7% (active) | -1% | 14% | 93.1% (active) | -2% | 5% | 91.5% (active) | 0% | 8% | 93% (active) | 1% | 9% | 92.2% (active) |
| c1ccc(C(CNCCN2CCCCCC2)C2CCCCC2)cc1 (stereo not given) | 21% | 12% | 82.5% (active) | 13% | 22% | 44.6% | 26% | -9% | 89.8% (active) | 10% | 16% | 74.7% (active) | 22% | 20% | 66.5% | 18% | 23% | 87.2% (active) |
| CCCCCCCCCCCCCCCC(=O)N(CCCN(CC)CC)C(C)CCCN(CC)CC (stereo not given) | 90% (active) | 98% (active) | 60.1% | 28% | 99% (active) | 71.9% (active) | 51% | 99% (active) | 44.9% | 36% | 99% (active) | 76.4% (active) | 53% | 99% (active) | 19.6% | 85% (active) | 97% (active) | 17.7% |
| O=C(N/C(=C\c1nc2ccccc2s1)c1ccccc1O)c1ccccc1 | -10% | 68% | 29.8% | 7% | 30% | 12.3% | -16% | 31% | 38.5% | 2% | 41% | 17.2% | -5% | 75% (active) | 32.4% | 19% | 37% | 32% |
| O=[N+]([O-])c1ccc(/C=N/NC2=CS(=O)(=O)C=C2)cc1 | 0% | 17% | 0.8% | -2% | 0% | 2.45% | -5% | 1% | 8.4% | -2% | 0% | 38% | -4% | 5% | 16.7% | -4% | 2% | 1.1% |
| CC(C)C(=O)/C=C/c1c(Cl)cccc1Cl | 22% | 26% | 26.6% | 14% | 22% | 41.9% | 11% | 20% | 48.4% | 16% | 28% | 46% | 22% | 18% | 54.9% | 19% | 21% | 43.6% |
| COc1ccc2ccc(/C=C/[N+](=O)[O-])cc2c1OC | 48% | 98% (active) | 55.1% | 40% | 99% (active) | 88.2% (active) | 53% | 99% (active) | 34.8% | 41% | 99% (active) | 37.9% | 67% | 99% (active) | 85.3% (active) | 37% | 98% (active) | 67.6% |
| COC(=O)CC1c2cc(OC)c3cccc(OC)c3c2CCC1(C)C(=O)OC (stereo not given) | 94% (active) | 89% (active) | 45.8% | 94% (active) | 90% (active) | 18.4% | 95% (active) | 95% (active) | 93.2% (active) | 91% (active) | 90% (active) | 73% (active) | 95% (active) | 90% (active) | 77.2% (active) | 94% (active) | 91% (active) | 13.7% |
| COc1ccc2c(ccc[n+]2CC(=O)c2ccc(-c3ccccc3)cc2)c1 | -24% | 5% | 13.1% | -5% | -1% | 14.8% | -20% | 24% | 2.75% | -2% | 5% | -12.8% | 3% | 8% | -2.75% | -3% | 12% | 40% |
| O=[N+]([O-])c1cccc(S(=O)(=O)Nc2cccc3ccccc23)c1 | 4% | 97% (active) | 99% (active) | 1% | 98% (active) | 99.2% (active) | 2% | 97% (active) | 99.2% (active) | 4% | 98% (active) | 99.2% (active) | 1% | 97% (active) | 99.2% (active) | -3% | 97% (active) | 98.7% (active) |
| CC1=C(C2CO2)C(=O)C(C)=C(C2CO2)C1=O (stereo not given) | 68% | 100% (active) | 99.6% (active) | 40% | 100% (active) | 99.5% (active) | 43% | 99% (active) | 99.5% (active) | 59% | 99% (active) | 99.5% (active) | 43% | 99% (active) | 98.2% (active) | 60% | 99% (active) | 99.5% (active) |
| CC(NNC(=S)N1CCCC1)c1cccnn1 (stereo not given) | 98% (active) | 99% (active) | 89% (active) | 91% (active) | 99% (active) | 92.3% (active) | 97% (active) | 99% (active) | 88.6% (active) | 96% (active) | 99% (active) | 90.5% (active) | 98% (active) | 99% (active) | 91.2% (active) | 97% (active) | 99% (active) | 85.3% (active) |
| OCCN(CCO)c1cc(/C=C/c2ccnc3ccccc23)nc2ccccc12 | 7% | 32% | 60.5% | 1% | 23% | 28.6% | 12% | 47% | 28.6% | -1% | 43% | 61.5% | 1% | -13% | -12.6% | 9% | 35% | 53.4% |
| O=C(Nc1ccccc1Cl)c1ccc(Cl)c(Cl)c1 | 4% | 0% | -0.85% | 4% | 2% | 1% | 1% | 1% | 10.2% | 2% | -2% | 29.6% | 1% | -3% | 2.2% | -1% | 1% | -18.2% |
| COc1ccc(CNc2nc3cc(C(F)(F)F)ccc3nc2C)cc1OC | -9% | 22% | 87.8% (active) | -34% | 39% | 91.3% (active) | 6% | 38% | 91.4% (active) | 11% | 74% (active) | 92.7% (active) | -30% | 18% | 89.7% (active) | -19% | 18% | 89.2% (active) |

Reference: PubChem BioAssay (NCI)
